The values below come from PubChem BioAssay.

Molecules are shown by their SMILES. The source made the active and inactive calls.

The subject of assay [1] is Plasmodium falciparum Sir2 (PF13_0152, Sir2A). Nature of the assay: Plasmodium falciparum Sir2A binding compounds – biochemical, small-molecule microarray, 635 nm fluorescence, primary screen (AID 1098).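 Also: score merges spot fluorescence intensity with its signal-to-noise ratio.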 The conditions noted are these: fluorescence 635 nm, higher = more signal.
Assay [2] in a line: probe aDKK1 binding to arrayed compounds – biochemical, biotinylated probe, 635/667 nm fluorescence, primary screen (AID 1099).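 Also: score merges 667nm spot fluorescence with signal to noise across triplicate slides.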 The settings on record: small-molecule microarray, higher = more signal.
The nature of assay [3]: probe aCHRDL2 binding to arrayed compounds – biochemical, biotinylated probe, 635/667 nm fluorescence, primary screen (AID 1100). The conditions noted are these: small-molecule microarray, higher = more signal.
A short description of assay [4]: change in splice reporter luminescence, either direction, cell-based, HEK293, spliceosome inhibition project, primary screen (AID 1101).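 Also: HEK293 cells carrying a splicing-competent luciferase reporter gene; test concentration not given here.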 The conditions noted are these: HEK293 splicing luciferase reporter, 24 h, higher = more signal, called active from +8 up or from −8 down.
Assay [5] addresses Fibroblast growth factor 10 (Homo sapiens) (UniProt O15520). Briefly: compounds binding fibroblast growth factor 10 – biochemical, small-molecule microarray, 635 nm fluorescence, primary screen (AID 1102). The conditions noted are these: FGF10 binding, fluorescence 635 nm, higher = more signal.
Assay [6] relates to glycogen synthase kinase-3 (GSK3A per assay name; protocol says GSK3B). Nature of the assay: compounds binding glycogen synthase kinase-3 – biochemical, small-molecule microarray, 635 nm fluorescence, GSK3A, primary screen (AID 1103). Also: the record names both GSK3A and GSK3B. The settings on record: fluorescence 635 nm, higher = more signal.
Assay [7] concerns the target Epidermal growth factor receptor (Homo sapiens) (UniProt P00533). Briefly: compounds binding epidermal growth factor receptor – biochemical, small-molecule microarray, 635 nm fluorescence, primary screen (AID 1104).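 Also: score merges 667 nm emission intensity with spot signal to noise over triplicate slides.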 The conditions noted are these: EGFR binding, higher = more signal.
In assay [8] the target is Follistatin-related protein 3 (Homo sapiens) (UniProt O95633). Nature of the assay: compounds binding follistatin-related protein 3 – biochemical, small-molecule microarray, 635 nm fluorescence, primary screen (AID 1105).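 Also: score merges emission near 667 nm and signal to noise per printed spot across three slides.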 The conditions noted are these: FSTL3 binding, higher = more signal.
Sequence of Follistatin-related protein 3 (Homo sapiens) (O95633 whole entry, looked up): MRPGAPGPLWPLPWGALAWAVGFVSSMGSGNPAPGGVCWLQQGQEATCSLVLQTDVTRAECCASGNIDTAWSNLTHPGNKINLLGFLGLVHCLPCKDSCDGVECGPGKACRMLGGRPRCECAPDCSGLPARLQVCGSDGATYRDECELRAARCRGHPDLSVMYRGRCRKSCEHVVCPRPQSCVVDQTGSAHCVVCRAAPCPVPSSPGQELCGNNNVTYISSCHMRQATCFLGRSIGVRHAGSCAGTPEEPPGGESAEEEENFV
Assay [9] addresses Dickkopf-related protein 1 (Homo sapiens) (UniProt O94907). Briefly: small molecules binding DKK1 protein – biochemical, small-molecule microarray, 635 nm fluorescence scan, primary screen (AID 1106).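 Also: score merges emission near 667 nm with signal to noise over three replicate slides.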 The conditions noted are these: higher = more signal.
Assay [10] has as its system Inhibin beta A chain (activin A). Nature of the assay: small molecules binding activin A – biochemical, small-molecule microarray, 635 nm fluorescence scan, primary screen (AID 1107).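 Also: mouse activin A protein probed at 4.33 µg/mL on printed slides; score merges bound-protein fluorescence near 667 nm with spot signal-to-noise.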 The conditions noted are these: INHBA, higher = more signal.
Assay [11] relates to Human papillomavirus type 1a protein E7 (residues 44-93). Briefly: small molecules binding HPV E7 44-93 – biochemical, small-molecule microarray, residues 44-93, 635 nm fluorescence, primary screen (AID 1108).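 Also: E7 fragment applied at 1 µg/mL in TBST for 1 h at 4 C; score combines spot fluorescence with its signal to noise ratio.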 The conditions noted are these: fluorescence 635 nm, higher = more signal.
A short description of assay [12]: hepatitis C replication reporter changes, two-sided – Huh7 cells, luciferase reporter, HCV replication inhibitor project, primary screen (AID 1109).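 Also: huh7 hepatoma cells harbouring a luciferase neomycin HCV replicon reporter; luciferase luminescence as measure of HCV replicon replication; test concentration not given here.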 The conditions noted are these: Huh7 HCV replicon luciferase reporter, 48 h; higher = more signal.
The target of assay [13] is Left-right determination factor 2 (Homo sapiens) (UniProt O00292). Briefly: small molecules binding LEFTY2 protein – biochemical, small-molecule microarray, 635 nm fluorescence scan, primary screen (AID 1110). The settings on record: higher = more signal.
Sequence of Left-right determination factor 2 (Homo sapiens) (O00292 whole entry, looked up): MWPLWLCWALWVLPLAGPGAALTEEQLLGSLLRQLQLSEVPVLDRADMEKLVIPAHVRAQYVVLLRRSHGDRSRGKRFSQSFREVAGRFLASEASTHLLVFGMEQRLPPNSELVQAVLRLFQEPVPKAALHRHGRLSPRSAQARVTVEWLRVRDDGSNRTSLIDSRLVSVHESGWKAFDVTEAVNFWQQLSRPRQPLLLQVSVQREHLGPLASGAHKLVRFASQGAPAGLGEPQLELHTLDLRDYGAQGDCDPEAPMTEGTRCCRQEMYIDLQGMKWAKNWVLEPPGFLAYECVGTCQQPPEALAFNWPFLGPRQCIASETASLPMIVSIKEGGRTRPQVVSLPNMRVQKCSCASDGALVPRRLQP
The target of assay [14] is Calmodulin-1 (Homo sapiens) (UniProt P0DP23). Nature of the assay: small molecules binding calmodulin-1 with EGTA – biochemical, small-molecule microarray, Cy5-labelled CALM1, profiling panel (AID 1111).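 Also: labelled calmodulin applied in Tris saline Tween buffer holding calcium plus EGTA and DTT.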 The conditions noted are these: Cy5-CALM1 binding fluorescence, higher = more signal.
For assay [15] the target is unchanged. Nature of the assay: small molecules binding Ca-loaded calmodulin-1 – biochemical, small-molecule microarray, Cy5-labelled CALM1, plus calcium, artefact control for SMM control-protein annotation, profiling panel (AID 1112).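 Also: score merges spot fluorescence with signal to noise from triplicate slides.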 The conditions noted are these: Cy5-CALM1 binding fluorescence, higher = more signal.
Assay [16] can be described thus: probe aWnt5a binding to arrayed compounds – biochemical, biotinylated probe, 635/667 nm fluorescence, primary screen (AID 1113).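 Also: score merges 667 nm fluorescence intensity with signal-to-noise per printed feature.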 The settings on record: small-molecule microarray, higher = more signal.
Assay [17] can be described thus: probe aShh binding to arrayed compounds – biochemical, biotinylated probe, 635/667 nm fluorescence, primary screen (AID 1114).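 Also: probe is biotin-labelled aShh protein from a stem cell growth factor screen; measures binding of labelled protein to compounds printed on the slide; score merges feature fluorescence at 667 nm with signal-to-noise.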 The conditions noted are these: small-molecule microarray, higher = more signal.
Assay [18] in a line: probe aNog binding to arrayed compounds – biochemical, biotinylated probe, 635/667 nm fluorescence, primary screen (AID 1115).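 Also: probe is biotinylated aNog protein used at 0.15 µg/mL for 1 h at 4 C; z-score combines 667 nm fluorescence of each spot with its signal to noise.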 The conditions noted are these: small-molecule microarray, higher = more signal.
In assay [19] the target is Torsin-1A-interacting protein 1 (Homo sapiens) (UniProt Q5JTV8). Nature of the assay: compound microarray binding of lysate hLAP1 – cell lysate, small-molecule microarray, COS7 lysate, 635/667 nm fluorescence, primary screen (AID 1116). The conditions noted are these: 635 nm fluorescence, higher = more signal.
Sequence of Torsin-1A-interacting protein 1 (Homo sapiens) (Q5JTV8 whole entry, looked up): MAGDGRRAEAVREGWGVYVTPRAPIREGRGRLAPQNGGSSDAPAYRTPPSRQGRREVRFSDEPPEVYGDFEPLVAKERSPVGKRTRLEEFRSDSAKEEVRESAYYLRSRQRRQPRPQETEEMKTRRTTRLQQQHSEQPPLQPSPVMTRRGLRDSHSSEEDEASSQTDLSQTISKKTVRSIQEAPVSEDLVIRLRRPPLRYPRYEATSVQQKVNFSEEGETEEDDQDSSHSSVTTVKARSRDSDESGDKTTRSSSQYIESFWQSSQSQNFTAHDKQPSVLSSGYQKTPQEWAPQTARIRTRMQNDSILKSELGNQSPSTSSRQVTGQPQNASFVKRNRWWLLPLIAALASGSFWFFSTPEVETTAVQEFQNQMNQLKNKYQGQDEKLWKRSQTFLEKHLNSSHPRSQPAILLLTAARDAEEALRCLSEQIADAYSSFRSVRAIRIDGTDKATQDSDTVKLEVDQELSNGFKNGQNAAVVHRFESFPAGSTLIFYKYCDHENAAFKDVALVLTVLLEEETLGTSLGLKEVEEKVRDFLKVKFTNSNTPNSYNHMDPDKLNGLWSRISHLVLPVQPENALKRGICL
Assay [20] deals with Alpha-bungarotoxin (Bungarus multicinctus) (UniProt P60615). Briefly: compounds binding labelled alpha-BTX control protein – biochemical, small-molecule microarray, Alexa647 label, 635/667 nm fluorescence, artefact control for SMM control protein annotation, profiling panel (AID 1117). The settings on record: alpha-BTX-A647 binding fluorescence, higher = more signal.
Sequence of Alpha-bungarotoxin (Bungarus multicinctus) (P60615 whole entry, looked up): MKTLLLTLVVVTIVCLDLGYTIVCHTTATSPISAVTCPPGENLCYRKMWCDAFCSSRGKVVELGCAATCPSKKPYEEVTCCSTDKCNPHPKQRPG

Sequence of Fibroblast growth factor 10 (Homo sapiens) (O15520 whole entry, looked up): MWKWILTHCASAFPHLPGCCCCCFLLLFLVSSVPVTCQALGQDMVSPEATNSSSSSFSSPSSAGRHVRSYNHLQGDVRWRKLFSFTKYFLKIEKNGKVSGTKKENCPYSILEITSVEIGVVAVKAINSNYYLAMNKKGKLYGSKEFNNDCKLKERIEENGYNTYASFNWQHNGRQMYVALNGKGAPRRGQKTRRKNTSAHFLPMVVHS
Sequence of Epidermal growth factor receptor (Homo sapiens) (P00533 whole entry, looked up): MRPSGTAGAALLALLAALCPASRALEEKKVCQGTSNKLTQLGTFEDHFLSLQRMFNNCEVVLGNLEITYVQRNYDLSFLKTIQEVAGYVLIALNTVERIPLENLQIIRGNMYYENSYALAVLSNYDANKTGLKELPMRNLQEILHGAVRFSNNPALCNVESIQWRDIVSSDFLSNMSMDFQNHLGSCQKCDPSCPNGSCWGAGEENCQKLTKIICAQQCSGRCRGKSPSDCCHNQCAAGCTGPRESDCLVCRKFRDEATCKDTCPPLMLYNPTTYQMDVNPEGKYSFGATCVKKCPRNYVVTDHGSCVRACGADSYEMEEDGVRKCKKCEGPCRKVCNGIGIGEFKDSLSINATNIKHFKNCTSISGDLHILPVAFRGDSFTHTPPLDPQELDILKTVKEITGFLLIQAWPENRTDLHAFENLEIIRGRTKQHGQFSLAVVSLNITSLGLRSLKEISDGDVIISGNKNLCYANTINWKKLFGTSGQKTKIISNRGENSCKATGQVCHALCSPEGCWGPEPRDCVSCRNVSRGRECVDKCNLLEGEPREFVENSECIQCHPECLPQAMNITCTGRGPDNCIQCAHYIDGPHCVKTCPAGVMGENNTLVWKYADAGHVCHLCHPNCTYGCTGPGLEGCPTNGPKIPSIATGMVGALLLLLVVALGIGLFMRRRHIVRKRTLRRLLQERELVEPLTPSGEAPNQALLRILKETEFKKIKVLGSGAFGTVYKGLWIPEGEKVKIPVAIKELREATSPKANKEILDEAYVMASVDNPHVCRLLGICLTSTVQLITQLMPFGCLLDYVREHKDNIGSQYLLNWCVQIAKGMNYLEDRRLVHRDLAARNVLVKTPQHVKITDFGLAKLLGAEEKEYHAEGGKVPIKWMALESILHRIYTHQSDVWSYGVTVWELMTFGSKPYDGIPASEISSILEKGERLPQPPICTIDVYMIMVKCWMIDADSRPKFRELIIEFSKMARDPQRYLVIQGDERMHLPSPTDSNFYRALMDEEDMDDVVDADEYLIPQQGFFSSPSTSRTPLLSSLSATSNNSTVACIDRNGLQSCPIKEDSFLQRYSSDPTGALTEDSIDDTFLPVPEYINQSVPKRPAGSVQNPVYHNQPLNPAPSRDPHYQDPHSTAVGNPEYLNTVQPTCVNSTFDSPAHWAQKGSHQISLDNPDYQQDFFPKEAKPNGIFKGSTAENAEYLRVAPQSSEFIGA
Sequence of Dickkopf-related protein 1 (Homo sapiens) (O94907 whole entry, looked up): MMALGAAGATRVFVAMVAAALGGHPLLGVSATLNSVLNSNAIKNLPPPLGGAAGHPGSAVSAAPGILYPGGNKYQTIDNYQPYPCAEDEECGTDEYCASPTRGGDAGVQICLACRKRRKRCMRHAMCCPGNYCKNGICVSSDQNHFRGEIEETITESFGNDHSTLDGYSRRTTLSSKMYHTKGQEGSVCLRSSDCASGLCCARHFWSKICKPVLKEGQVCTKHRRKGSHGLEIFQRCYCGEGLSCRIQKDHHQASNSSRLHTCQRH

For `C=CCN1C(=O)[C@]2(O[C@H](CCn3cc(CCO)nn3)[C@@H]([Si](C)(C)c3ccc(OC)cc3)[C@@H]2C)c2cc(NC(=O)c3ccc(OC)cc3)ccc21`, the composite z-score in [1] came out at 0.799; in [2] it was 0.717; in assay [3], 0.794; in [5] it was 0.515; in assay [6], 1.23; in assay [7], 0.384. Moreover, the composite z-score in assay [8] was 0.876; in assay [9], 0.863; in assay [10], 1.63; in [11], 1.09; in assay [13] it was 0.774; in assay [14], 0.289. In addition, the composite z-score in [15] was 0.336; in [16], -0.124; in assay [17], 0.166; in assay [18] it was 0.188; in assay [19] it was 0.573; in [20], 1.19. Also, the results for the z-score in [4] and in assay [12] were 0.0559 (inactive) and -3.44, respectively.
As to `C=C[C@H](OC)[C@@H](OC(=O)Nc1ccc(SC)cc1)c1ccc(O)c(F)c1`, the composite z-score was 1.03 in assay [1]; -0.145 in assay [2]; 0.0453 in assay [3]; 1.01 in assay [5]; 0.0309 in assay [6]; -0.133 in assay [7]. Also, the composite z-score in [8] is 0.264; in [9], -0.39; in assay [10], -0.433; in [11], 0.998; in assay [13], -0.367; in assay [14] it was 0.0665. The composite z-score was -0.0093 in [15]; -0.0486 in assay [16]; 0.0008 in [17]; -0.443 in [18]; 1.31 in assay [19]; 0.358 in [20]. The z-score in [4] was -1.97 (inactive); in assay [12] it was 3.8.
In the case of `CCOC(=O)C[C@H]1[C@H](OC(=O)Cc2ccc3c(c2)OCO3)[C@@H](NC(=O)CC(C)C)c2cc(OCCCO)ccc2N1C(=O)c1ccccc1`, the composite z-score in assay [1] was 0.899; in [2], -0.095; in assay [3], -0.533; in assay [5] it was 0.723; in [6] it was 0.263; in [7], 0.369. Moreover, the composite z-score in assay [8] was 0.321; in assay [9], 0.451; in [10] it was 0.643; in assay [11], 0.338; in assay [13], 0.371; in [14] it was -0.278. Further, the composite z-score in assay [15] was -0.215; in assay [16], -0.0478; in assay [17], 0.081; in assay [18], 0.161; in assay [19], 0.662; in assay [20], 0.111. Further, the z-score in assay [4] was -1.6 (inactive); in assay [12], 0.0689.
As to `CC(C)[C@H]1NC(=O)[C@@]23C(=O)N[C@@H](Cc4ccccc4)C2[C@H](C)[C@@]2(C)O[C@H]2C3/C=C/C/C=C\CNC(=O)[C@H](C)NC1=O` (stereo not given in full), the composite z-score was -0.949 in [1]; -0.386 in [2]; -0.256 in [3]; 0.392 in assay [5]; -1.37 in [6]; -1.31 in assay [7]. The composite z-score is -0.825 in assay [8]; -0.443 in [9]; 1.32 in assay [10]; -0.473 in [11]; -0.796 in assay [13]; -0.703 in assay [14]. Moreover, the composite z-score in assay [15] was -0.751; in assay [16], -0.284; in assay [17], -0.367; in assay [18], -0.32; in assay [19] it was -0.198; in assay [20] it was -1.12. In addition, the z-score in assay [4] was 0.616 (inactive); in assay [12], 0.631.
Regarding `O=C1c2ccccc2[C@](Cc2ccccc2I)(C(=O)NCc2ccccc2)[C@H](c2ccc(CO)cc2)N1Cc1ccccc1C(F)(F)F`, the composite z-score in assay [1] is 0.74; in assay [2], 0.606; in assay [3], 1.11; in [5], -0.881; in assay [6] it was -1.42; in [7], -1.39. For the same compound, the composite z-score was -1.27 in assay [8]; -2.07 in assay [9]; 0.623 in [10]; -0.32 in assay [11]; -1.38 in assay [13]; -0.027 in assay [14]. For the same compound, the composite z-score was 0.988 in [15]; -0.148 in assay [16]; -0.0146 in [17]; 1.06 in assay [18]; -0.08 in [19]; -0.442 in assay [20]. Moreover, the z-score is -0.984 (inactive) in assay [4] and 0.344 in [12].
